Tests used:
Settings in all cases: concentration: 1 μM, replicates: in singlicate; n = 1
TNNI3K = tested on: TNNI3K
TRKA = tested on: T1, TRKA
T1 construct: gene NTRK1

TRKB = tested on: TRKB
TRKC = tested on: T2, TRKC
T2 construct: gene NTRK3

TRPM6 = tested on: TRPM6
TSSK1B = tested on: TSSK1B
TSSK3 = tested on: TSSK3
TTK = tested on: TTK
TXK = tested on: TXK
[1] = tested on: TYK2(JH1domain-catalytic)
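Also: KINOMEscan kinase panel screen.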

Cc1ccc(NC(=O)c2ccnc(N3CCCCC3)c2)cc1-c1ccc(C(=O)NCC2CC2)cc1 [GW775610]
%Inh (TNNI3K): 13%
%Inh (TRKA): 58%
%Inh (TRKB): 14%
%Inh (TRKC): 0%
%Inh (TRPM6): 0%
%Inh (TSSK1B): 0%
%Inh (TSSK3): 23%
%Inh (TTK): 0%
%Inh (TXK): 0%
%Inh [1]: 19%

CN(C)c1ncnc2nc[nH]c12 [SKF-31736]
%Inh (TNNI3K): 0%
%Inh (TRKA): 0%
%Inh (TRKB): 0%
%Inh (TRKC): 28%
%Inh (TRPM6): 30%
%Inh (TSSK1B): 0%
%Inh (TSSK3): 4%
%Inh (TTK): 0%
%Inh (TXK): 0%
%Inh [1]: 0%

Cl.N#CCc1ccc(Nc2nccc(Nc3ccc(Oc4ccccc4)cc3)n2)cc1 [GW639905]
%Inh (TNNI3K): 0%
%Inh (TRKA): 0%
%Inh (TRKB): 39%
%Inh (TRKC): 34%
%Inh (TRPM6): 29%
%Inh (TSSK1B): 6%
%Inh (TSSK3): 10%
%Inh (TTK): 11%
%Inh (TXK): 36%
%Inh [1]: 40%

CN(c1ccc(NC(=O)N2CCN(CCCN3CCOCC3)CC2)cc1)c1ccnc(Nc2ccc(CS(C)(=O)=O)cc2)n1.Cl [GW830899]
%Inh (TNNI3K): 5%
%Inh (TRKA): 0%
%Inh (TRKB): 0%
%Inh (TRKC): 0%
%Inh (TRPM6): 0%
%Inh (TSSK1B): 3%
%Inh (TSSK3): 0%
%Inh (TTK): 26%
%Inh (TXK): 38%
%Inh [1]: 31%

Cc1ccc(O)cc1Nc1ccnc2cc(-c3ccc(CN4CCCCC4)o3)ccc12 [GW557777]
%Inh (TNNI3K): 20%
%Inh (TRKA): 42%
%Inh (TRKB): 0%
%Inh (TRKC): 0%
%Inh (TRPM6): 0%
%Inh (TSSK1B): 0%
%Inh (TSSK3): 0%
%Inh (TTK): 0%
%Inh (TXK): 98.3%
%Inh [1]: 63%

COc1cccc2c(-c3ccncc3)c(-c3ccc(F)cc3)nn12 [GW468513]
%Inh (TNNI3K): 6%
%Inh (TRKA): 17%
%Inh (TRKB): 11%
%Inh (TRKC): 0%
%Inh (TRPM6): 9%
%Inh (TSSK1B): 49%
%Inh (TSSK3): 21%
%Inh (TTK): 0%
%Inh (TXK): 6%
%Inh [1]: 25%

CNc1nccc(-c2ccc3c(N)n[nH]c3c2)n1 [GSK2206003]
%Inh (TNNI3K): 0%
%Inh (TRKA): 52%
%Inh (TRKB): 23%
%Inh (TRKC): 3%
%Inh (TRPM6): 0%
%Inh (TSSK1B): 0%
%Inh (TSSK3): 21%
%Inh (TTK): 37%
%Inh (TXK): 11%
%Inh [1]: 46%

CC(=O)Nc1cn2nc(Oc3cccc(NC(=O)c4cccc(C(F)(F)F)c4)c3)ccc2n1
%Inh (TNNI3K): 97%
%Inh (TRKA): 0%
%Inh (TRKB): 0%
%Inh (TRKC): 0%
%Inh (TRPM6): 0%
%Inh (TSSK1B): 8%
%Inh (TSSK3): 0%
%Inh (TTK): 29%
%Inh (TXK): 61%
%Inh [1]: 0%

Cl.Cl.NC(CNC(=O)c1cc(Br)c(-c2ccnc3[nH]ccc23)s1)c1ccccc1 (stereo not shown) [GSK1322949]
%Inh (TNNI3K): 0%
%Inh (TRKA): 100%
%Inh (TRKB): 91.6%
%Inh (TRKC): 85%
%Inh (TRPM6): 0%
%Inh (TSSK1B): 7%
%Inh (TSSK3): 34%
%Inh (TTK): 38%
%Inh (TXK): 0%
%Inh [1]: 71%

COC(=O)Nc1nc2cc(Oc3ccc(NC(=O)Nc4cccc(SC)c4)cc3)ccc2[nH]1.Cl [GW697999]
%Inh (TNNI3K): 81%
%Inh (TRKA): 81%
%Inh (TRKB): 82%
%Inh (TRKC): 90%
%Inh (TRPM6): 0%
%Inh (TSSK1B): 0%
%Inh (TSSK3): 11%
%Inh (TTK): 4%
%Inh (TXK): 0%
%Inh [1]: 10%

CCNC(=O)/C=C/c1n[nH]c2cc(Sc3ccccc3C(=O)NC)ccc12
%Inh (TNNI3K): 22%
%Inh (TRKA): 34%
%Inh (TRKB): 0%
%Inh (TRKC): 0%
%Inh (TRPM6): 0%
%Inh (TSSK1B): 19%
%Inh (TSSK3): 13%
%Inh (TTK): 0%
%Inh (TXK): 0%
%Inh [1]: 0%

Cc1ccc(C)c(NC(=O)Nc2ccc(C)c(-c3ccc(C(=O)Nc4ccncc4)cc3)c2)c1 [GSK1398473]
%Inh (TNNI3K): 59%
%Inh (TRKA): 0%
%Inh (TRKB): 0%
%Inh (TRKC): 0%
%Inh (TRPM6): 2%
%Inh (TSSK1B): 17%
%Inh (TSSK3): 2%
%Inh (TTK): 13%
%Inh (TXK): 25%
%Inh [1]: 0%

Cc1ccccc1CC(=O)N1CCc2cc(-c3cn(C)c4ncnc(N)c34)ccc21 [GSK2603346]
%Inh (TNNI3K): 0%
%Inh (TRKA): 39%
%Inh (TRKB): 14%
%Inh (TRKC): 21%
%Inh (TRPM6): 40%
%Inh (TSSK1B): 0%
%Inh (TSSK3): 26%
%Inh (TTK): 0%
%Inh (TXK): 0%
%Inh [1]: 0%

Cn1cc(-c2ccc3c(c2)CCN3C(=O)Cc2cc(F)cc(C(F)(F)F)c2)c2c(N)ncnc21 [GSK2635225]
%Inh (TNNI3K): 47%
%Inh (TRKA): 49%
%Inh (TRKB): 49%
%Inh (TRKC): 69%
%Inh (TRPM6): 36%
%Inh (TSSK1B): 0%
%Inh (TSSK3): 15%
%Inh (TTK): 26%
%Inh (TXK): 0%
%Inh [1]: 0%

Cl.Cl.NCC(NC(=O)c1cc(-c2cccnc2)c(-c2ccnc3[nH]ccc23)s1)c1ccccc1 (stereo not shown) [GSK1323434]
%Inh (TNNI3K): 26%
%Inh (TRKA): 31%
%Inh (TRKB): 40%
%Inh (TRKC): 48%
%Inh (TRPM6): 34%
%Inh (TSSK1B): 14%
%Inh (TSSK3): 19%
%Inh (TTK): 4%
%Inh (TXK): 0%
%Inh [1]: 28%

Cn1cc(-c2ccc3c(c2)CCN3C(=O)Cc2cc(F)cc(F)c2F)c2c(N)ncnc21 [GSK2634140]
%Inh (TNNI3K): 0%
%Inh (TRKA): 36%
%Inh (TRKB): 0%
%Inh (TRKC): 38%
%Inh (TRPM6): 8%
%Inh (TSSK1B): 0%
%Inh (TSSK3): 8%
%Inh (TTK): 0%
%Inh (TXK): 13%
%Inh [1]: 11%
